Data: PubChem BioAssay (NCI)
Where “and” joins values, the source holds several entries; their conditions need not be identical. Equal entries are not always repeated. Compounds without any hit were thinned out: in the full panel of roughly 83,000, 20% have a hit.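 Testing used 96-well plates and a 48-hour single-concentration exposure. Example: -40 means 40% of the starting cells died.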 Calls of active or inactive are those of the source. How the source made its calls: active means growth percent below 10; inactive means the rest.

Legend:
Experiment in all cases: NCI-60 one-dose screen, 48 h (100 = growth as untreated, 0 = no growth, -100 = all killed)
Conditions in all cases: 10 µM unless noted
[1] = tested on: NCI-H23 lung
[2] = tested on: NCI-H226 lung
[3] = tested on: NCI-H322M lung
[4] = tested on: HOP-62 NSCLC
[5] = tested on: NCI-H460 lung
[6] = tested on: HOP-92 NSCLC
[7] = tested on: NCI-H522 lung
[8] = tested on: A549/ATCC NSCLC
[9] = tested on: 786-0 renal
[10] = tested on: COLO 205 colon

Measured: growth

Nc1[nH]nc(Nc2ccccc2)c1-c1nc2ccccc2s1
active: [5] 5.94% | [6] -15.8% | [7] -44.6%
inactive: [1] 24.2% | [2] 57.3% | [3] 37.6% | [4] 28.6% | [8] 20% | [9] 10.2% | [10] 64.2%

Cc1ccc(NC(=O)c2sc3nc(C)c(C(=O)c4ccccc4)cc3c2N)cc1
inactive: [1] 96.2% | [2] 99.9% | [3] 92.2% | [4] 90.7% | [5] 65.7% | [6] 80% | [7] 88.2% | [8] 44.1% | [9] 91.9% | [10] 98.5%

CCNC(=S)n1nc(SC)c(C(=O)OCC)c1N
inactive: [1] 93.3% | [2] 91.9% | [3] 91.8% | [4] 86.7% | [5] 106% | [6] 110% | [7] 89.9% | [8] 107% | [9] 98.6% | [10] 107%

COc1ccc(/C(C)=C(\c2ccc(OCCN3CCOCC3)cc2)c2ccc(OC(=O)C3CCCCC3)cc2)cc1
inactive: [1] 101% | [2] 113% | [3] 99.5% | [4] 108% | [5] 107% | [6] 109% | [7] 104% | [8] 106% | [9] 104% | [10] 110%

Nc1n[nH]c2cccc(C#Cc3cccc(NC(=O)c4ccc(N5CCOCC5)c(C(F)(F)F)c4)c3)c12
inactive: [1] 13.5% | [3] 10.4% | [4] 16.8% | [5] 18.7% | [8] 13%
active: [2] -0.121% | [6] -47.1% | [7] 9.42% | [9] -39.4% | [10] -18.2%

O=C1/C(=C/c2ccc(F)c(F)c2)CN(C(=O)C(Cl)Cl)C/C1=C\c1ccc(F)c(F)c1
active: [1] -81.2% | [2] -17% | [3] -86% | [4] -57.7% | [5] -71.9% | [6] -62.6% | [7] -81.8% | [8] -52.1% | [9] -96% | [10] -85.8%

COc1ccc(-c2ccccc2)cc1-c1c(Nc2cc(Cl)cc(Cl)c2O)c(=O)c1=O
active: [1] 2.65% | [4] 2.04% | [5] 7.61% | [6] -24.5% | [7] -19.6% | [8] 8.72%
inactive: [2] 19.3% | [3] 11.3% | [9] 17.3% | [10] 48.1%

O=C(Nc1ccccc1C(=O)N/N=C(\c1ccccc1)c1ccccn1)c1ccccc1
active: [4] 9.93% | [5] -0.498% | [7] 0.831% | [8] 9.7% | [9] 9.15% | [10] 5.09%
inactive: [1] 24.9% | [2] 18.1% | [3] 29.1% | [6] 34.9%

COc1cc(/C=C(/c2ccccc2)[N+](=O)[O-])c(OC)c2c1OCO2
active: [1] -34.7% | [3] 3.33% | [4] -19.6% | [5] -16.1% | [6] -49.2% | [7] -62.8% | [8] 5.75% | [9] -98% | [10] -53.1%
inactive: [2] 24.8%

Nc1nc(N)c2c(n1)NC(c1ccc(Cl)cc1)CC(c1cccc(Nc3ccncc3)c1)=N2 (stereo not given)
inactive: [1] 54.7% | [2] 95.3% | [3] 63.9% | [4] 75.5% | [5] 23.2% | [6] 48.5% | [7] 88.6% | [8] 30.6% | [9] 41.9% | [10] 50.5%

Cc1cccc(Cc2cnc(NC(=O)CCCOc3ccc(Cl)cc3)s2)c1
active: [5] 9.65%
inactive: [1] 54% | [2] 53.8% | [3] 44.7% | [4] 28.7% | [6] 52.2% | [7] 42.5% | [8] 10.7% | [9] 11% | [10] 15.2%

Cc1cc2nc(C(Cl)Cl)nc(-c3ccc(Cl)cc3)n2n1
inactive: [2] 67% | [6] 16.1% | [9] 45%
active: [1] -19.9% | [3] -32.5% | [4] -8.28% | [5] -49.4% | [7] 3.6% | [8] 0.301% | [10] -37.2%

C#CCn1cnc2cnc(Nc3cccc(NC(=O)CCl)c3)nc21
inactive: [3] 10.4% [6.25 µM] | [6] 12.6% [6.25 µM]
active: [1] -8.25% [6.25 µM] | [2] -26% [6.25 µM] | [4] 4.26% [6.25 µM] | [5] -13.4% [6.25 µM] | [7] -57.1% [6.25 µM] | [8] -51.3% [6.25 µM] | [9] 2.39% [6.25 µM] | [10] -57.3% [6.25 µM]

COc1ccc(/C=C2\COc3ccc(O)c(O)c3C2=O)c(OC)c1OC
inactive: [1] 38.6% | [2] 63.9% | [3] 56.2% | [4] 17.7% | [5] 24.9% | [6] 38.9% | [8] 43.1% | [9] 28% | [10] 72.3%
active: [7] -45.2%

Cn1cc2c(=O)nc3c(-c4nc5ccccc5[nH]4)n[nH]n3c2n1
active: [7] -44.5%
inactive: [1] 78.6% | [2] 96.4% | [3] 91.8% | [4] 73% | [5] 81.9% | [6] 83.6% | [8] 79.2% | [9] 80.7% | [10] 114%

COc1ccc(Cn2cc(C(=O)Nc3cccnc3Nc3ccccc3)nn2)cc1
inactive: [1] 98.7% | [2] 95.6% | [3] 95.7% | [4] 103% | [5] 114% | [6] 105% | [7] 91.8% | [8] 99.3% | [9] 94.2% | [10] 113%

Cc1ccc(NC(=O)c2ccc(CN3CCN(C)CC3)cc2)cc1Nc1nccc(-c2cccnc2)n1
inactive: [1] 82.9% and 76.2% | [2] 89.4% and 78.2% | [3] 104% | [4] 84.9% | [5] 96.8% and 83.9% | [6] 56.3% and 66.4% | [7] 51.2% | [8] 96.2% and 62.2% | [9] 95% and 88.6% | [10] 101% and 78.3%

Cc1c(CC(=O)OCCO)cc(-c2ccc(Cl)cc2)n1-c1ccccc1
inactive: [1] 82.3% | [2] 93.9% | [3] 106% | [4] 95% | [5] 104% | [6] 97.4% | [7] 82.6% | [8] 94% | [9] 102% | [10] 109%

COCCOc1cc2ncnc(N3CCN(S(=O)(=O)c4ccccc4Cl)CC3)c2cc1OCCOC
inactive: [1] 85.8% | [2] 95.5% | [3] 98.3% | [4] 90.4% | [5] 103% | [6] 75.6% | [7] 65.8% | [8] 86.7% | [9] 89.2% | [10] 96.8%

COc1ccc(C(CC(=O)c2ccc3c(c2)OCO3)C(=O)O)cc1OC (stereo not given)
inactive: [1] 104% and 96.7% | [2] 110% | [3] 107% and 96.1% | [4] 106% and 104% | [5] 102% and 112% | [6] 108% and 101% | [7] 88.6% and 78.1% | [8] 92.6% and 98% | [9] 111% and 98.6% | [10] 122% and 107%

COc1cc2nc3cc([N+](=O)[O-])ccc3c(NCCNCC(C)(C)O)c2cc1OC
active: [1] -34.1% | [2] -4.58% | [3] -3.78% | [4] -23% | [5] -38.7% | [6] -45.6% | [7] -40.3% | [8] -9.76% | [9] 2.27% | [10] -70.1%

Cn1c(=O)c2c(nc(Nc3cc(=O)[nH]c(=O)[nH]3)n2Cc2ccccc2)n(C)c1=O
active: [5] 2.91% | [7] 4.24% | [10] -2.38%
inactive: [1] 91.5% | [2] 86.6% | [3] 97.9% | [4] 20.6% | [6] 80.5% | [8] 12.3% | [9] 102%

O=C(Oc1ccc(CO[N+](=O)[O-])cc1)c1ccccc1
active: [1] -71.1% | [2] -96.5% | [3] -88.1% | [4] -86.5% | [5] -65.3% | [6] -88% | [7] -67.2% | [8] -9.66% | [9] -87.7% | [10] -74.2%

Nc1nc(CSc2n[nH]c(N)n2)nc(Nc2ccccc2)n1
inactive: [1] 102% | [2] 101% | [3] 97.8% | [4] 106% | [5] 103% | [6] 95.4% | [7] 93.4% | [8] 102% | [9] 96% | [10] 109%
